Laboratory results reported in PubChem BioAssay (EPA / NIEHS).
Active and inactive are the calls of the source. The calls were made as follows: active = hit-call score of the fitted dose curve at least 0.9, where 1 is the maximum; inactive = score below 0.9.

How the values were obtained:
[1] = ATG_CRE_CIS: Attagene CIS-FACTORIAL HepG2 Assay for human cAMP Responsive Element (CRE) binding protein 3 (AID 2282926); details: HepG2 CRE cis-reporter, Attagene multiplexed mRNA; actives raise or lower the signal
Summary of the method: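 Readout: fluorescently labelled reporter transcripts resolved by capillary electrophoresis after RT-PCR, taken 24 h post-dosing in transfected HepG2. Endogenous transcription factor activity drives each cis-element reporter; gain or loss of signal fitted relative to DMSO control.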

[2] = molecular target: CCAAT/enhancer-binding protein beta (Homo sapiens) (UniProt P17676); assay: ATG_C_EBP_CIS: Attagene CIS-FACTORIAL HepG2 Assay for human CCAAT/Enhancer Binding Protein (C/EBP) beta (AID 2282927); details: HepG2 Attagene cis-factorial transcription factor reporter; actives raise or lower the signal
Chain of CCAAT/enhancer-binding protein beta (Homo sapiens) (P17676 whole entry, looked up): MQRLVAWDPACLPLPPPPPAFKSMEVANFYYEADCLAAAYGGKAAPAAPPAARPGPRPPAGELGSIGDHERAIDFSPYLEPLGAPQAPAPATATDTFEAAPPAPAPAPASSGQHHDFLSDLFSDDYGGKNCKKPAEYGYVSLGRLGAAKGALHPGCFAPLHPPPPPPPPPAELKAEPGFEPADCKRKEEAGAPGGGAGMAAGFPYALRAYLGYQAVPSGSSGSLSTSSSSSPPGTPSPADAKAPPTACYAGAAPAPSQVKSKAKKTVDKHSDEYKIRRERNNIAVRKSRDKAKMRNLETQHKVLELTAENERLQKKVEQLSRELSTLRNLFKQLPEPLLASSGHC
Summary of the method: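 HepG2 transiently transfected with multiplexed reporter units under cis-regulatory promoters reporting endogenous C/EBPb activity. After 24 h exposure, reporter mRNA assayed by RT-PCR, fluorescent labelling, HpaI digestion and capillary electrophoresis; bidirectional fitting versus DMSO.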

[3] = ATG_CMV_CIS: Attagene CIS-FACTORIAL HepG2 Assay for human CMV (Internal Marker) (AID 2282928); details: HepG2 CMV promoter reporter, transcription factor profiling; actives raise or lower the signal;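 also: endpoint acts as a background internal control marker rather than a target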
Summary of the method: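 Fluorescence intensity of RT-PCR-derived reporter fragments, resolved by capillary electrophoresis, gives the signal. HepG2 liver cells bearing transfected cis-element reporters were treated 24 h; activity in either direction was fit relative to DMSO-treated controls.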

[4] = ATG_AP_2_CIS: Attagene CIS-FACTORIAL HepG2 Assay for human Activator Protein 2 (AP-2) (AID 2282932); details: HepG2 AP-2 cis-reporter, Attagene transcription factor profiling; actives raise or lower the signal
Summary of the method: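 Liver-derived HepG2 line, cis-reporter system measuring endogenous factors; 24 h dosing; reporter mRNA detected by fluorescent RT-PCR and capillary electrophoresis.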

[5] = ATG_BRE_CIS: Attagene CIS-FACTORIAL HepG2 Assay for human Bone Morphogenetic Protein (BMP) Response Element (BRE) (AID 2282933); details: HepG2 BMP response element reporter, Attagene transcription factor profiling; actives raise or lower the signal
Summary of the method: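 A HepG2 multiplex reporter system measured inducible reporter mRNA 24 h post-dosing. Detection: RT-PCR, 6-FAM primer extension, HpaI digestion, capillary electrophoresis. Activity fitted bidirectionally relative to DMSO.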

[6] = molecular target: Transcription factor E2F1 (Homo sapiens) (UniProt Q01094); assay: ATG_E2F_CIS: Attagene CIS-FACTORIAL HepG2 Assay for human E2F Transcription Factor 1 (AID 2282935); details: HepG2 Attagene cis-reporter, E2F reporter RNA transcripts; actives raise or lower the signal
Chain of Transcription factor E2F1 (Homo sapiens) (Q01094 whole entry, looked up): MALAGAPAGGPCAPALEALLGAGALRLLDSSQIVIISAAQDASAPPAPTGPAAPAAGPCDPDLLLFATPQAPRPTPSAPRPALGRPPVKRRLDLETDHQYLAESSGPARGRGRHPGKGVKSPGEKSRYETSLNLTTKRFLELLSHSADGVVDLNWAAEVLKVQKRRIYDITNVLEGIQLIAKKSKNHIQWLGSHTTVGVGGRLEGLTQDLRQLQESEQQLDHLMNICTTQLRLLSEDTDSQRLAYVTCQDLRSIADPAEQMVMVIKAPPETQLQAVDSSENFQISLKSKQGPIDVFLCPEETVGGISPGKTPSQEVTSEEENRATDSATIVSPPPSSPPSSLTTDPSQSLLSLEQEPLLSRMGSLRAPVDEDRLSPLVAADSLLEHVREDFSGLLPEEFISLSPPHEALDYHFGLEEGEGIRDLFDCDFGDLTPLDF
Summary of the method: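 Liver-derived HepG2 cells expressing transfected promoter-driven reporter units received test chemical for 24 hours. Signal gains or losses were fitted bidirectionally against DMSO.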

[7] = ATG_E_Box_CIS: Attagene CIS-FACTORIAL HepG2 Assay for human Enhancer Box (E-box) (AID 2282936); details: HepG2 E-box cis-reporter transcription, actives raise or lower the signal
Summary of the method: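 In this cell-based setup, HepG2 cells bearing transfected promoter-driven reporter units were exposed to chemicals for 24 h; reporter transcripts were amplified, 6-FAM-labelled, cut with HpaI and sized by capillary electrophoresis.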

[8] = ATG_M_61_CIS: Attagene CIS-FACTORIAL HepG2 Assay for M61 Transcription Factor (Internal Marker) (AID 2282937); details: HepG2 Attagene CIS-FACTORIAL M61 internal marker reporter; actives raise or lower the signal
Summary of the method: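 Endogenous transcription factor activity in HepG2 is read through transiently transfected cis-element reporter units. After 24 h dosing, RNA undergoes reverse transcription, PCR and primer extension with 6-FAM before capillary electrophoresis; DMSO-referenced bidirectional fit.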

[9] = ATG_EGR_CIS: Attagene CIS-FACTORIAL HepG2 Assay for human Early Growth Response 1 (EGR1) (AID 2282938); details: HepG2 Attagene CIS-FACTORIAL EGR reporter mRNA; actives raise or lower the signal
Summary of the method: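 Activity is taken as induction or loss of reporter mRNA versus DMSO, fitted bidirectionally. Transcripts from cis-regulated reporter units in transiently transfected HepG2 were measured after 24 h by RT-PCR with capillary electrophoresis.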

[10] = ATG_Ets_CIS: Attagene CIS-FACTORIAL HepG2 Assay for human Erythroblast Transformation Specific (ETS) (AID 2282941); details: HepG2 ETS cis-reporter transcription, actives raise or lower the signal
Summary of the method: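 Multiplexed reporter transcript profiling: HepG2, 24 h treatment, total RNA to cDNA, PCR, 6-FAM labelling, HpaI cut, capillary electrophoresis. Gain- or loss-of-signal fitted against DMSO.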

[11] = ATG_FoxO_CIS: Attagene CIS-FACTORIAL HepG2 Assay for human Forkhead box O (FoxO) (AID 2282943); details: HepG2 Attagene cis-reporter, FoxO element, mRNA; actives raise or lower the signal
Summary of the method: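 HepG2 cells transiently transfected with cis-element-driven reporter units report endogenous FoxO activity. After 24 h chemical exposure, reporter mRNA quantified by RT-PCR, fluorescent labeling, HpaI digestion and capillary electrophoresis; bidirectional fit versus DMSO.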

[12] = ATG_GLI_CIS: Attagene CIS-FACTORIAL HepG2 Assay for human Zinc Finger Protein GLI1 (AID 2282945); details: HepG2, Attagene cis-factorial reporter mRNA, GLI element; actives raise or lower the signal
Summary of the method: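 Transiently transfected HepG2 cells report endogenous transcription factor activity via cis-element-driven reporter units. After 24 h compound exposure, reporter mRNA was measured by RT-PCR with capillary electrophoresis; bidirectional fitting against DMSO baseline.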

[13] = ATG_ISRE_CIS: Attagene CIS-FACTORIAL HepG2 Assay for human Interferon Regulatory Factor 1 (IRF1) binding to an Interferon-Stimulated Response Element (ISRE) (AID 2282948); details: HepG2 ISRE cis-reporter (Attagene), mRNA transcription readout; actives raise or lower the signal
Summary of the method: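 Signal reflects induction or loss of ISRE-linked reporter mRNA in transiently transfected HepG2 cells after a 24 h treatment, detected by fluorescent RT-PCR fragments on capillary electrophoresis and normalised to DMSO.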

[14] = ATG_M_32_CIS: Attagene CIS-FACTORIAL HepG2 Assay for M32 Transcription Factor (Internal Marker) (AID 2282949); details: HepG2 Attagene cis-factorial M32 reporter, mRNA; actives raise or lower the signal;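 also: background control marker of the multiplexed CIS panel rather than a real target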
Summary of the method: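 HepG2 human liver cells transiently transfected with cis-promoter-driven multiple reporter transcription units, dosed 24 h. Reporter mRNA quantified by RT-PCR, FAM-labelled primer extension, HpaI digest and capillary electrophoresis; bidirectional fit versus DMSO baseline.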

[15] = ATG_M_06_CIS: Attagene CIS-FACTORIAL HepG2 Assay for M06 Transcription Factor (Internal Marker) (AID 2282950); details: HepG2 Attagene CIS-FACTORIAL M06 internal marker reporter; actives raise or lower the signal
Summary of the method: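 Cells (HepG2, transiently carrying cis-driven reporter units) receive chemical for 24 h before RNA isolation. Reporter cDNA is PCR-amplified, FAM-labelled by primer extension, HpaI-digested and sized on a capillary analyser.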

[16] = ATG_MRE_CIS: Attagene CIS-FACTORIAL HepG2 Assay for human Metal Responsive Element (MRE) (AID 2282954); details: HepG2 MRE cis-reporter transcription, Attagene multiplex; actives raise or lower the signal
Summary of the method: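 Measured here is mRNA induction from an MRE cis-element reporter in HepG2 after 24 h, quantified by fluorescence of labelled RT-PCR products on capillary electrophoresis; gain- and loss-of-signal fits use DMSO as baseline.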

[17] = ATG_PXRE_CIS: Attagene CIS-FACTORIAL HepG2 Assay for human Pregnane X Receptor Element (PXRE) (AID 2282957); details: HepG2 Attagene CIS-FACTORIAL PXRE reporter, mRNA; actives raise or lower the signal
Summary of the method: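 Read-out: fluorescence of reporter-specific RT-PCR products resolved by capillary electrophoresis, fitted bidirectionally relative to DMSO. Human HepG2 liver cells carried transfected cis-promoter reporter units and were exposed to chemicals for 24 h.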

[18] = ATG_Sox_CIS: Attagene CIS-FACTORIAL HepG2 Assay for human SRY-box transcription factor (SOX) (AID 2282960); details: HepG2 Attagene cis-factorial SOX reporter, mRNA; actives raise or lower the signal
Summary of the method: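 Measures mRNA induction of a SOX1-associated reporter in HepG2 after 24 h dosing. Fluorescently labelled RT-PCR fragments are separated by capillary electrophoresis, and gain or loss relative to DMSO control is fitted.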

[19] = molecular target: Transcription factor Sp1 (Homo sapiens) (UniProt P08047); assay: ATG_Sp1_CIS: Attagene CIS-FACTORIAL HepG2 Assay for human Specificity Protein 1 (Sp1) (AID 2282961); details: HepG2 Sp1 cis-reporter transcription, actives raise or lower the signal
Chain of Transcription factor Sp1 (Homo sapiens) (P08047 whole entry, looked up): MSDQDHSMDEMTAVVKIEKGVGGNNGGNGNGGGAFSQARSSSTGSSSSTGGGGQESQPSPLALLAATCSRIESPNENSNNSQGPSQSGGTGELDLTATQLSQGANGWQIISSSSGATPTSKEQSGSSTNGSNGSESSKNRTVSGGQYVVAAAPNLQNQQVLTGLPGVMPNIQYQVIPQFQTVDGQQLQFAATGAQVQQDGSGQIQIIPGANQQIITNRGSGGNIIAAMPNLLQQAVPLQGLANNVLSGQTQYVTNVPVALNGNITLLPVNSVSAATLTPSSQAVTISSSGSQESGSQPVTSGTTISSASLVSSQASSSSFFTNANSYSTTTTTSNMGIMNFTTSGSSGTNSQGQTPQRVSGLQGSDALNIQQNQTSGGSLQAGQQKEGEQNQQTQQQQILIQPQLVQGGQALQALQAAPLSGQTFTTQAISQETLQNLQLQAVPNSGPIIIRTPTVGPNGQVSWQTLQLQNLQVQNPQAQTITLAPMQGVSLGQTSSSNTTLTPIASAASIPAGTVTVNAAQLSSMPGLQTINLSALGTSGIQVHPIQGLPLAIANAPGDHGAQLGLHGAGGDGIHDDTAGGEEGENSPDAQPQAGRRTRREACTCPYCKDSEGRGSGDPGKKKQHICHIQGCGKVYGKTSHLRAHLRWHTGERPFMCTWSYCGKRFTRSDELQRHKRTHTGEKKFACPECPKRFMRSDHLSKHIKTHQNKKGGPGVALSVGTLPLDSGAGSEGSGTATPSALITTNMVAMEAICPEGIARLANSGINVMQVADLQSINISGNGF
Summary of the method: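 Cells: HepG2, transiently transfected with cis-regulated multiplexed reporters. Exposure: 24 h. Detection: reporter transcripts amplified, fluorescently labeled, restriction-digested and sized by capillary electrophoresis. Analysis: bidirectional fit relative to DMSO.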

[20] = ATG_SREBP_CIS: Attagene CIS-FACTORIAL HepG2 Assay for human Sterol Regulatory Element Binding (SREBP) (AID 2282962); details: HepG2 Attagene cis-factorial SREBP reporter, mRNA; actives raise or lower the signal
Summary of the method: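 Values derive from bidirectional curve fitting with DMSO as baseline. The underlying measurement is reporter mRNA from cis-element-regulated units in transiently transfected HepG2, quantified by RT-PCR and capillary electrophoresis after 24 h exposure.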

Measured: AC50

O=C(OCc1ccccc1)c1ccccc1
active: [17] 26.4 µM
inactive: all other assays above

COc1c2occc2cc2ccc(=O)oc12
active: [2] 63.8 µM | [3] 59.2 µM | [17] 27.3 µM
inactive: all other assays above

COC(=O)/C=C\C(=O)OC
active: [9] 83.1 µM | [10] 100 µM | [13] 45.8 µM | [17] 6.26 µM | [18] 100 µM
inactive: all other assays above

O=C(O)/C=C/C(=O)O
inactive: all assays above

CCCCn1cc[n+](C)c1
inactive: all assays above

CCCCNC(N)=O
active: [17] 68.7 µM
inactive: all other assays above

CN(C)N=Nc1ccccc1
active: [17] 48.3 µM
inactive: all other assays above

CC[N+](CC)(CC(=O)Nc1c(C)cccc1C)Cc1ccccc1
active: [17] 32.4 µM
inactive: all other assays above
